Screens deposited in PubChem BioAssay by National Center for Advancing Translational Sciences (NCATS).
Compounds with a hit are over-represented: about 7.4% of the library has one in this group of screens.
Rab9 promoter act: activators of Rab9 promoter | Huh7 Rab9 promoter-luciferase reporter, luminescence, 24 h | 320,000 tested, 2.8% active | Potency, µM (doses to about 9.22 µM), inactives show at the top dose activation, negative = inhibition, usual class: activators | AID 485297; note: % of control where 0% means no effect; nearly all actives have a fitted effect of over 60% in size
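Using Huh7 cells stably transfected with Rab9 promoter–luciferase, compounds were incubated 24 h at 37 °C, 5% CO2; luciferase luminescence was read 10 min after reagent addition.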
ELG1 genotox: genotoxicity induction in ELG1-luciferase HEK293T cells; HEK293T ELG1-luciferase reporter, luminescence, 16 h; Potency, µM (series often up to 46 µM), inactives show top-dose activity change, positive = activation, hits mostly activators; 330,000 tested, 1.3% active; note: % of control where 0% means no effect; nearly all actives have a fitted effect of over 60% in size
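Genotoxicity was scored as increased ELG1-luciferase reporter signal, measured by ONE-Glo luminescence (30 min, room temperature). Compound or vehicle exposure of the HEK293T reporter cells lasted 16 hr at 37°C.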
FLuc counter: counter-screen for miR-21 project: firefly luciferase inhibitors or activators; purified FLuc, Km substrates, luminescence inhibition; Potency, µM (highest dose often 57.5 µM), for inactives: at the highest dose activity change, negative = inhibition, hits mostly inhibitors; 360,000 tested, 6.9% active; AID 588342;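 note: plate controls were vehicle for no effect and reference inhibitor for full effect; nearly all actives have a fitted effect of over 55% in size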
Target sequence (P08659 whole entry, looked up): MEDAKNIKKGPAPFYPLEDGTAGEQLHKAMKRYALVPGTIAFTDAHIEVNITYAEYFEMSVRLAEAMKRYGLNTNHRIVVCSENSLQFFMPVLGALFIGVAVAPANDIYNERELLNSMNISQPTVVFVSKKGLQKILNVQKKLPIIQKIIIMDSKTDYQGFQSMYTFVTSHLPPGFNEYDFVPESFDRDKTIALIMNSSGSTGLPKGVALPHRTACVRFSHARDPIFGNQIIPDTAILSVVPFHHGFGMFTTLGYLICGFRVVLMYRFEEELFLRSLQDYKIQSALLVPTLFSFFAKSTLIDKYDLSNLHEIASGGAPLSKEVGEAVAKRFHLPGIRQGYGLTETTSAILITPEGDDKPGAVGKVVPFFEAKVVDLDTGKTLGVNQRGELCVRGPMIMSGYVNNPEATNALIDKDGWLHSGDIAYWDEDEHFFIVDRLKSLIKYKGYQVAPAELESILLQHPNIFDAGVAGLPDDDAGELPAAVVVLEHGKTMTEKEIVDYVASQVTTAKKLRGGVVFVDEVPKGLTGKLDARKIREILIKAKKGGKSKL
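Biochemical qHTS of compounds, final roughly 60 µM downward over six points, against 10 nM purified firefly luciferase using Km concentrations of substrates (10 uM D-luciferin, 10 uM ATP) in Tris acetate pH 7.5 buffer; luminescence output.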
SMN2 splice up: increases expression of the SMN2 splice variant. Potency, µM (doses to about 46.1 µM), for inactives: at the top dose activity change, positive = activation, usual class: activators. AID 1458. 210,000 tested, 2.8% active. HEK293 SMN2-luciferase splicing reporter, luminescence, 30-36 h; note: % of control where 0% means no effect; nearly all actives have a fitted effect of over 55% in size
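HEK293 cells carry an SMN2 […]–luciferase reporter in which exon 7 inclusion puts luciferase in frame. Cells were plated 10-12 h before compound addition, then incubated 30-36 h at 37C. ONE-Glo luminescence was read; sodium butyrate at 4.5 mM final served as control.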
NPC1 promoter act: NPC1 promoter activation. Huh7 NPC1 promoter luciferase reporter, 24 h. Potency, µM (highest dose often 9.22 µM), without a hit: top-dose activation, hits mostly activators. 320,000 tested, 2.4% active; note: % of control where 0% means no effect; nearly all actives have a fitted effect of over 60% in size
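Compounds in DMSO were transferred onto Huh7 NPC1-luciferase reporter cells pre-incubated 2 h; after 24 h at 37 °C, Amplite reagent was dispensed and luminescence recorded 10 min later.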
* = called active by the depositor; u = inconclusive; x = no result shown; [ ] = remark or other dose. Calls come from the whole dose curve; as a rule, active = well fitted curve in the direction sought with a large enough effect; inconclusive = small, poorly fitted or top-dose-only effect, or another doubt; inactive = no such curve, though single readings can be large; an effect the other way counts as inactive or inconclusive. Potency is the fitted concentration of half-maximal effect.

SMILES	Rab9 promoter act	ELG1 genotox	FLuc counter	SMN2 splice up	NPC1 promoter act
O=C(Nc1ccnn1C1CCN(Cc2ccccc2F)CC1)C1CCCC1	-1%	0%	2%	x	-4%
Cc1ccc(C)c(C(=O)N2CCC(c3nc4c(nnn4Cc4ccccc4)c(=O)[nH]3)CC2)c1	x	x	2%	u	x
O=C(/C=C/c1ccccc1)NCCOc1ccccc1	u	u	24µM*	u	27%
Cc1ccc2nc(NC(=O)CN3C(=O)C4CC=CCC4C3=O)sc2c1 (stereo unspecified)	1%	1%	11µM*	13%	-5%
CC(C)NC(=O)CSc1nc(-c2ccccc2)cs1	2.5µM*	17%	19µM*	u	u
CC(C)c1ccccc1NC(=O)Cn1c(/C=C/c2ccccc2)nc2ccccc21	10%	u	21µM*	x	-3%
Cc1ccc2c(=O)cc(C(=O)Nc3ccc(S(=O)(=O)N4CCC(C)CC4)cc3)oc2c1C	x	x	-4%	3%	x
COc1ccc(-c2cc(-c3ccccc3)n[nH]2)c(O)c1	2.2µM*	8.2µM*	6µM*	13µM*	u
COCCNC(=O)c1ccccc1-c1nc(-c2ccccc2OC)no1	0%	2%	u	-28%	u
NC(=O)CCn1c2ccccc2c2ccccc21	-18%	-4%	-3%	-2%	-1%
CC(C(=O)Nc1ccc(F)c(F)c1)N1CCN(C)CC1 (stereo unspecified)	-3%[1.84 µM]	0%	5%	x	-2%
Cc1cccc(Cc2nnc(CCC(=O)N(C)CCc3ccccc3)o2)c1	4µM*	18µM*	7.6µM*	x	3.5µM*
COc1ccc(C(=O)Nc2nnc(S(=O)(=O)N(C)c3ccc(Cl)cc3)s2)cc1OC	x	x	-5%	x	x
O=C(CN1CCOCC1)NCCNC(=O)CN1CCOCC1	-2%	-1%	-1%	13µM*	-2%
COc1ccc(C(=O)NCc2ccc(-c3nc4ccccc4s3)cc2)cc1OC	u	16µM*	1.3µM*	-21%	16%
O=C(N/N=C/c1cccc([N+](=O)[O-])c1O)c1cccs1	-1%	0%	13µM*	-63%	-6%
CC(=O)COc1ccc2c(C)c(C)c(=O)oc2c1	u	u	1%	-7%	6%
CC(NC(=O)c1noc2c1CCCCC2)c1ccccc1 (stereo unspecified)	28%	5%	-19%	-1%	11%
CN(CC(=O)Nc1ccc(F)cc1)C(=O)c1cc(-c2ccco2)nc2ccccc12	10%	-37%	u	x	-1%
c1ccc(-c2cn(CC3CCCCC3)nn2)cc1	2.2µM*	u	15µM*	x	3.5µM*
c1ccc(-c2cn(C[C@H]3CC[C@@H]([C@@H]4CC[C@H](Cn5cc(-c6ccccc6)nn5)O4)O3)nn2)cc1	6%	0%	-18%	x	-3%
Cc1c(C(=O)Nc2ccc(Cl)cc2)c2ccccn2c1CCc1ccncc1	u	3%	3µM*	-3%	u
C/C(=N\NC(=O)c1cc(Br)ccc1O)c1cccc(NC(=O)c2ccccc2F)c1	-5%	10%	u	x	-1%
NC(=O)CSc1nnc(-c2ccc3c(c2)OCO3)o1	2.5µM*	u	15µM*	13µM*	2.8µM*
CN(C)c1ccc(C2N([C@H](C#N)c3ccc(N(C)C)cc3)CCCN2[C@@H](C#N)c2ccc(N(C)C)cc2)cc1 (stereo partly specified)	x	x	x	-8%[9.22 µM]	x
SMILES	Rab9 promoter act	ELG1 genotox	FLuc counter	SMN2 splice up	NPC1 promoter act
CCCN1C(=O)C(Cc2nc3ccccc3c(=O)n2-c2ccc(OC)cc2)c2cc(C)ccc21 (stereo unspecified)	x	x	-11%	0%	x
Cc1ccc(/C=C/C(=O)Nc2ccc(S(=O)(=O)Nc3ncccn3)cc2)cc1	0%	7%	9.5µM*	-2%	-5%
CCN(CC)C(=O)CCCSc1nnc(Nc2ccccc2F)s1	1.8µM*	17%	17µM*	x	u
COc1ccc2nc(NC(=O)c3cccc(OCc4c(C)noc4C)c3)sc2c1	5%	-17%	1.5µM*	-23%	-9%
COC(=O)C1=C(O)/C(=C\c2cc(C)n(-c3ccccc3C)c2C)N=C1C	u	5%	1.1µM*	-12%	u
C(=N\n1cnnc1)/c1ccc(-c2ccccc2)cc1	2%	3%	u	-14%	3%
COc1cc(-c2cc(C(=O)Nc3nc4ccccc4s3)c3ccccc3n2)cc(OC)c1OC	-2%	-6%	15µM*	-20%	12%
CSc1ccc(Cl)c(C(=O)Nc2ccc(Cl)cn2)c1	-11%	-4%	-10%	x	-13%
COc1ccc(/C=C/C(=O)c2ccc(OC)cc2OC)cc1	12%	5%	12µM*	x	20%
CCc1cccc(C)c1NC(=O)C1CC(=O)N(C2CCCC2)C1 (stereo unspecified)	2%	-3%	x	x	1%
CC(OC(=O)c1ccc(NC(=O)CC#N)cc1)C(=O)Nc1nc(-c2ccccc2)cs1 (stereo unspecified)	16%	23µM*	2%	x	11%
O=C(Nc1ccccc1)Nc1cccc(NC(=O)Nc2ccccc2)c1F	25%	10%	u	x	27%
CC1CN(C(=O)COC(=O)Cc2c(F)cccc2Cl)CC(C)O1 (stereo unspecified)	-3%	-3%	-3%	x	-1%
O=C(COc1ccc(Cl)cc1)NNC(=O)c1cccnc1	-2%	0%	-6%	-13%	1%
O=C(O)c1ccccc1C(=O)Nc1ccc(Oc2cccc3ccccc23)cc1	-2%	-10%	24µM*	-8%	-3%
CC1=NN(c2ccccc2)C(=O)/C1=C/C=C/c1ccc(N(C)C)cc1	6%	-8%	4.8µM*	-19%	2%
Cc1noc(C)c1C(=O)Nc1sc(C)c(-c2ccccc2)c1C#N	-3%	-26%	-2%	-117%	-1%
CC(C)c1ccc(-n2nc3ccc(N)cc3n2)cc1	0.45µM*	u	0.15µM*	x	0.89µM*
